hcDAF12 agonist = activators of H. contortus DAF-12 nuclear receptor; AID 652067; HEK293 hcDAF-12 lit1-tk-luc reporter, luminescence; 0% DMSO, 100% Δ7-dafachronic acid; activation, % at 6.8 µM; 370,000 tested, 1.4% active;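 active = activation above the mean of all tested compounds plus 3 SD, cut at about 5.5% in these data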;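 also: 100% = response to 3 µM Δ7-dafachronic acid high control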
SMARCA2 activ = activators of SMARCA2 function. 370,000 tested, 1% active. MG213 cells, MMTV-luciferase reporter, dexamethasone, overnight. AID 652017. activation, % at 9.1 µM; in the data active = activation above about 7.8%;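 also: 0% = vehicle wells and 100% = reference activator wells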
DAX1 inh-1 = NR0B1 (DAX1) inhibition; P51843; HEK293 Gal4-DAX1 luciferase reporter, luminescence; inhibition, % at 6.75 µM; 340,000 tested, 0.99% active;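 active = inhibition above the mean over all tested compounds plus 3 SD, cut at about 4.2% in these data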;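 also: 0% = DAX1-transfected cells with DMSO and 100% = empty-vector control cells with DMSO; inhibition shows as a rise in luminescence from relieved DAX1 repression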
Target sequence (P51843 207-470 limits assumed): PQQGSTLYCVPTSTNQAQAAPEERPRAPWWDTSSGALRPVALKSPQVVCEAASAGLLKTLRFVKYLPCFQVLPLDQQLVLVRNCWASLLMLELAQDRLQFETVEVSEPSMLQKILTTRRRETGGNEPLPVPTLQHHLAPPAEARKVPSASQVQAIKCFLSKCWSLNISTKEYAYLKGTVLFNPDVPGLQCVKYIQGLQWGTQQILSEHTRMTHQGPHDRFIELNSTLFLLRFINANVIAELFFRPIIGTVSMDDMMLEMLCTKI
DAX1 inh-2 = inhibitors of DAX1 repression of SF-1 activated StAR promoter. HEK293T StAR-luciferase reporter, SF-1/DAX-1 repression relief. inhibition, % at 6.8 µM. 370,000 tested, 1.1% active. AID 652010;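 active = inhibition above the mean over all tested compounds plus 3 SD, cut at about 3.6% in these data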;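 also: 0% = DAX-1 cells with DMSO and 100% = cells lacking DAX-1 with DMSO; higher inhibition means more luminescence from relief of DAX-1 repression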
ssDAF12 agonist = activators of S. stercoralis DAF-12 nuclear receptor | activation, % at 6.8 µM | HEK293 ssDAF-12/GRIP1 lit1-tk-luc reporter, luminescence; % of 3 µM dafachronic acid response | 370,000 tested, 1% active;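 active = activation above the mean over all tested compounds plus 3 SD, cut at about 0.9% in these data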;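 also: 0% = DMSO-only wells and 100% = 3 µM delta7-dafachronic acid wells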
hgDAF-12 ag = agonists of H. glycines DAF-12 nuclear receptor; AID 687014; 370,000 tested, 1.8% active; activation, % at 6.8 µM; HEK293 GAL4-hgDAF12 UAS-luciferase reporter, agonist luminescence; normalized to butyrate control;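 active = activation above a cutoff set at the mean of all screened compounds plus 3 SD, cut at about 10% in these data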;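 also: 0% = DMSO wells and 100% = sodium butyrate wells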
SMARCA2 conf = SMARCA2 activation, confirmation screen. shares compounds with SMARCA2 activ. AID 652260. activation, % at 9.1 µM. 3,500 tested, 30% active. MG213 cells, MMTV-luciferase with dexamethasone, luminescence, overnight; MG213 cells expressing E1A, Rb sequestered; DMSO wells 0%, reference activator 100%;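 active = activation above its plate's cutoff, the mean activation of tested wells plus 3 SD, cut at about 7.9% in these data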
VP16 Luc act = counter-screen for SMARCA2 activators: GAL4-VP16 luciferase reporter activation; shares compounds with SMARCA2 activ; 3,500 tested, 41% active; HEK293 GAL4-VP16 pG5luc reporter, luciferase luminescence; scaled: DMSO wells 0%, SAHA wells 100%; activation, % at 9.1 µM;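 active = activation above the solvent-only control well mean plus 3 SD, averaged across control plates, cut at about 5.2% in these data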
Active calls of the source: *; · = no result given. Hits are enriched below; roughly 4.8% of the tested compounds scored in any of these assays.

SMILES	hcDAF12 agonist	SMARCA2 activ	DAX1 inh-1	DAX1 inh-2	ssDAF12 agonist	hgDAF-12 ag	SMARCA2 conf	VP16 Luc act
CCCOC(=O)Cc1n[nH]c(=O)[nH]c1=O	1.8	0.1	0.4	-0.9	-1.0	1.4	·	·
Nc1cccc(N=[N+]([O-])c2cccc(N)c2)c1	-0.2	8.8*	0.5	0.8	-0.4	11.3*	12.5*	6.9*
Cc1nnc(N/N=C\c2ccc(-c3cccc(C(=O)O)c3)o2)n1N	-1.2	9.1*	-2.7	-1.9	-1.3	-5.2	2.9	0.5
Cc1ccccc1CN1[C@@H](CC2CCCCC2)COCCS1(=O)=O	-1.6	0.0	-0.8	-0.3	-1.6	1.1	·	·
O=C(Nc1nnc(-c2ccco2)s1)C1CCN(S(=O)(=O)c2ccc(Cl)cc2)CC1	0.9	-4.2	0.3	-0.1	-1.3	-3.0	·	·
O=C(NCCNCc1ccc(F)cc1)c1ccco1	-0.8	-1.6	0.3	-0.6	-1.5	-1.6	·	·
CC1CN(C(=O)/C=C/c2ccccc2[N+](=O)[O-])CC(C)O1 (configuration not stated)	1.3	1.2	-1.1	0.0	-0.9	-0.5	·	·
Cc1c(NC(=O)C(C)OC(=O)c2cccnc2)c(=O)n(-c2ccccc2)n1C (configuration not stated)	-3.1	8.3*	-0.2	0.1	-0.7	-1.1	-1.5	0.5
Cc1nn(C)c(C)c1CNC(=O)Nc1ccc(Cl)cc1	0.6	9.5*	1.9	3.2	-1.2	6.8	1.2	6.4*
CC1(c2ccncc2)Nc2ccccc2-c2nc3ccccc3n21 (configuration not stated)	2.1	9.1*	1.3	0.6	-0.8	11.7*	2.9	4.2
COc1cc(Cl)ccc1OCc1cc(C(=O)N2CCCCCC2)no1	1.3	-1.7	1.0	0.2	-0.4	2.8	·	·
COc1ccc(-c2nc(-c3ccccn3)no2)cc1	-7.8	-7.7	-6.6	-2.2	-3.5	-19.8	·	·
O=C1c2cccc3cccc(c23)C(=O)N1CCN1CCN(CC(O)COCc2ccc(Cl)cc2)CC1 (configuration not stated)	-5.6	8.7*	-2.0	-0.6	-2.5	-6.8	8.5*	5.4*
CCOC(=O)c1cnc2c(N=Nc3cccc(Cl)c3)c(N)nn2c1N	0.8	0.7	·	-0.2	-0.8	1.2	·	·
O=C(CN1CCCCC1)N1CCc2ccccc21	-0.5	5.0	-0.2	0.0	-1.6	-1.1	·	·
O=C(CNC(=O)c1ccccc1C(=O)O)c1ccccc1	1.7	8.0*	0.5	2.1	-0.2	9.9	4.3	3.3
CCCS(=O)(=O)NC(=O)C1(C)CCN(C(=O)c2snnc2C)C1 (configuration not stated)	1.2	-3.1	·	0.2	-1.2	0.0	·	·
COc1nc(Nc2cccc(C(F)(F)F)c2)nc(OC)n1	-0.7	2.2	-0.5	-0.1	-1.3	-0.3	·	·
COc1ccc(CCN(C)C/C=C/c2ccccc2[N+](=O)[O-])cc1OC	2.0	-2.2	1.1	-0.5	-0.8	1.8	·	·
CN1CCN(C(=O)c2cc(Cl)ccc2Cl)CC1	-1.5	-1.1	0.6	0.2	-1.2	-0.7	·	·
Cn1nccc1C(=O)N1CCN(c2ccccc2Cl)CC1	-1.3	8.0*	0.7	-0.3	-1.1	0.0	1.0	1.1
NC(=O)CC1C(=O)N(c2ccccc2)C(=S)N1NC(=O)c1ccccc1 (configuration not stated)	2.7	8.0*	0.0	0.6	0.0	5.6	7.3	2.1
O=C1c2nc3cc(-c4ccco4)[nH]n3c(=O)c2CN1C1CCCCC1	-0.3	11.0*	·	0.5	-1.6	1.9	-2.5	2.4
CC(C)n1nnnc1SCC(=O)c1ccc2c(c1)OCCO2	-0.1	5.5	0.8	0.7	-1.1	2.7	·	·
COc1ccc(OC)c(S(=O)(=O)Nc2c(F)cccc2F)c1	-2.1	10.0*	1.0	-0.4	-0.6	-0.2	-4.3	-1.2
SMILES	hcDAF12 agonist	SMARCA2 activ	DAX1 inh-1	DAX1 inh-2	ssDAF12 agonist	hgDAF-12 ag	SMARCA2 conf	VP16 Luc act
COCCN(CC(=O)Nc1cccc(C)c1C)C(=O)c1ccc2ccccc2n1	3.5	9.0*	0.1	1.7	0.2	5.7	6.4	2.3
Cc1ccc(N2C(S)=C(C#N)C(=O)NC2c2cccs2)cc1 (configuration not stated)	1.4	8.0*	-1.1	0.0	-1.4	2.2	2.2	0.4
O=C(Nc1nnc(S(=O)(=O)N2CCOCC2)s1)c1ccccc1F	-1.0	-2.7	-0.4	-0.1	-0.9	2.2	·	·
CNc1nc(N)c([N+](=O)[O-])c(Nc2cccc(Cl)c2)n1	-2.7	8.3*	·	-0.1	-1.5	-1.2	4.7	1.7
CCOC(=O)c1ccc(NC(=O)NCc2c(C)nn(CC)c2C)cc1	-2.2	-1.1	0.2	-0.6	-1.7	-1.7	·	·
COc1ccc(S(=O)(=O)N(C)c2ccc(C(=O)NC3CC3)cc2)cc1	-2.0	1.7	1.7	1.3	-1.2	-0.1	·	·
CN(C)CCNc1ncnc2c1sc1nc(N3CCOCC3)c3c(c12)CC(C)(C)SC3	-2.2	4.6	-0.6	-0.8	-2.0	-1.6	·	·
Cc1c(C)c2ccc(OCC(=O)N3CCC(C(=O)O)CC3)cc2oc1=O	-1.1	-1.2	2.7	0.9	-1.3	0.1	·	·
Cc1ccccc1C(=O)Nc1ccc(N2CCCC2)cc1	-1.0	-0.3	0.2	1.6	-1.4	3.2	·	·
COCCCNC(=O)/C=C/c1ccc(Cl)cc1	-0.8	12.4*	-0.9	0.2	-1.5	3.0	3.0	0.9
CCC1([N+](=O)[O-])COC(C=Cc2ccccc2)OC1 (configuration not stated)	-1.9	9.7*	2.1	2.9	-1.3	3.0	5.4	3.5
COc1ccc(N2CCN(C(=O)c3cc(=O)c4ccc(C)cc4o3)CC2)cc1	0.6	11.8*	2.9	0.1	-1.0	-0.9	3.0	1.1
Cc1ccc(Nc2nc3ccccc3[nH]2)nc1	-0.3	8.7*	0.4	-0.6	-0.3	4.8	6.5	19.1*
Cc1cc(C(=O)CN2C(=O)NC3(CCCC3)C2=O)c(C)n1-c1ccc2c(c1)OCO2	2.0	9.4*	0.2	-0.8	-0.1	1.5	-2.3	1.7
O=C(NCCc1ccccc1)c1cc2ccccc2oc1=O	1.6	1.5	0.4	0.1	0.6	3.3	·	·
